# Dicer processing = inhibitors of human Dicer processing of pre-microRNA. 47,000 tested, 6% active. z-score at 25 µM. cat-ELCCA pre-miR-21 Dicer processing, chemiluminescence; stronger effect = higher value. AID 1347074. Q9UPY3; in the data active = z-score above about 3, passing the limit was not always enough;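 also: plate controls were vehicle for no effect and no enzyme for full effect; higher signal means more uncleaved substrate so more Dicer inhibition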
# Target sequence (Q9UPY3 whole entry, looked up): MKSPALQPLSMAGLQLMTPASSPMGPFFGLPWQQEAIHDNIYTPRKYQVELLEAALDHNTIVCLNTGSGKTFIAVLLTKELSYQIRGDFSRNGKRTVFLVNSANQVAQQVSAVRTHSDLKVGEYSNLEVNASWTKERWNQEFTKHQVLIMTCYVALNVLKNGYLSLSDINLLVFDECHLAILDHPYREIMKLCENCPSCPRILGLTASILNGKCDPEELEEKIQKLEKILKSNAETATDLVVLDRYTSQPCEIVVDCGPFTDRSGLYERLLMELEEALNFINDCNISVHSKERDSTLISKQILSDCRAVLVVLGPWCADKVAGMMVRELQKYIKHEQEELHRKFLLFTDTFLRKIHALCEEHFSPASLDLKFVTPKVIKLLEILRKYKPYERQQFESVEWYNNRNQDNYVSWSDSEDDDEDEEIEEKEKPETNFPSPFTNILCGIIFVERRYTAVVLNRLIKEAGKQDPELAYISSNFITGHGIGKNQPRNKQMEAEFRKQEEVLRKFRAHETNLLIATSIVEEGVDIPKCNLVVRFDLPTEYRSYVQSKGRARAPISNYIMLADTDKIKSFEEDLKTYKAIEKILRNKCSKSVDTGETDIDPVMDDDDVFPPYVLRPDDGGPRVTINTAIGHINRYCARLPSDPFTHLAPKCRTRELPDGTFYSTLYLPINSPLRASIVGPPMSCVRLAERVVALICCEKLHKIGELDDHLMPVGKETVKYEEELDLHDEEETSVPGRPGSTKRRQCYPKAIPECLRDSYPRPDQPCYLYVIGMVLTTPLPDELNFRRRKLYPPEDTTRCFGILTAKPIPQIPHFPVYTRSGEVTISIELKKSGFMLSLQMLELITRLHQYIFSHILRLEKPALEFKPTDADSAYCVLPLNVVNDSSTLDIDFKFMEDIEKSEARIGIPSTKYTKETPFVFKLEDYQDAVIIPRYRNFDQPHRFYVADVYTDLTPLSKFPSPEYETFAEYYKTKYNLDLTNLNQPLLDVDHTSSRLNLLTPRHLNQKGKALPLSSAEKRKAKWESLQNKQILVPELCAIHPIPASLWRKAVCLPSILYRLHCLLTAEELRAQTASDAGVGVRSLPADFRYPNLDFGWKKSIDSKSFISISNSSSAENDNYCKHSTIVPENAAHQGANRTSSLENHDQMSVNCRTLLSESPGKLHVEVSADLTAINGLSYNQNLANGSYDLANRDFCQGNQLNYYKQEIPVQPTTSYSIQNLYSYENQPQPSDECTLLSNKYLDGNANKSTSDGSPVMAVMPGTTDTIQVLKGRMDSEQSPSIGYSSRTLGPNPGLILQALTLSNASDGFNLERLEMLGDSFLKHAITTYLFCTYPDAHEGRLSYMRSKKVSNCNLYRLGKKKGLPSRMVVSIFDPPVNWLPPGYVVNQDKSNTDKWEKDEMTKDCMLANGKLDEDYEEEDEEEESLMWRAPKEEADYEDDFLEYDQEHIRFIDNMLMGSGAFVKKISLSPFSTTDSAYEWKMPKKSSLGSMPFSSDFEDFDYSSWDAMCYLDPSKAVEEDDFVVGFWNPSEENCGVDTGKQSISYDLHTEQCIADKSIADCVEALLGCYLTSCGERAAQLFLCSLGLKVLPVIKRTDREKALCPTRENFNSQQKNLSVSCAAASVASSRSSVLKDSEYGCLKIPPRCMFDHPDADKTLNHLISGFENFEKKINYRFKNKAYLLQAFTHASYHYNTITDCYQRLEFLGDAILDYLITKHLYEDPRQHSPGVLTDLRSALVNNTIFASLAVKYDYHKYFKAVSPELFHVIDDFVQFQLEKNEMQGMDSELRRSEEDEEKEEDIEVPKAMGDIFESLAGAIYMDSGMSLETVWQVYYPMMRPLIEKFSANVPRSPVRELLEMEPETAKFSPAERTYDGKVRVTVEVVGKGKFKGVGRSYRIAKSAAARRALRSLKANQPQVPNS
# An asterisk follows results filed as active. The sample as a whole holds a higher share of hits than the screen did.
SMILES,Dicer processing
Nc1nc(-c2csc3ccccc23)cs1,3.3*
Cc1ccc(C2CC(C(F)(F)F)n3nc(C(=O)NC4CCCC4)c(Cl)c3N2)cc1 (stereo not given),0.93
O=C1CSC(=Nc2cc(Cl)c(Cl)cc2Cl)N1CCc1ccccc1,3.3*
O=C(OCc1nc2ccccc2s1)c1ccc([N+](=O)[O-])o1,-0.88
C=CCN1C(=O)C2(/C(=C(/O)c3ccc(C)cc3)C(=O)C(=O)N2CCCN(C)C)c2ccccc21 (stereo not given),1.6
C#CCSc1nc(C)c(CCC)c(=O)[nH]1,-0.47
Cc1nn(S(=O)(=O)c2ccccc2)c(C)c1Oc1ccc(Cl)cc1,-0.93
CCOC(=O)c1sc(=S)n(-c2cc(C)ccc2C)c1N,5.2*
CC(C)(Oc1ccc(Cl)cc1)C(N)=O,1.9
COc1ccc(C2CC(c3ccc(Cl)cc3)Nc3nc(N)nn32)cc1OC (stereo not given),-1.2
COc1cccc(N2C=CC(C)(C)NC2=S)c1,0.83
COc1ccc(C2/C(=C(\O)c3ccc(Cl)cc3)C(=O)C(=O)N2Cc2cccnc2)cc1OC (stereo not given),11
COc1ccccc1/C=C/c1nc2cc(Cl)ccc2c(=O)o1,0.09
N#C/C(=N/O)S(=O)(=O)c1ccccn1,-0.22
CCOC(CNC(=O)[C@H](Cc1ccccc1)NC(C)=O)OCC,-0.39
CCOC(=O)c1c(OC)cccc1OC,-0.77
O=C(O)c1cc([N+](=O)[O-])ccc1Sc1ccc([N+](=O)[O-])cc1C(=O)O,-0.05
O=C(CCN1CCC(c2ccc(Cl)s2)=N1)c1ccc(Cl)s1,0.2
CN(C)C(=O)c1c(NC(=O)c2ccccc2)sc2c1CCCC2,-0.15
Cn1cccc1CNCC(O)C(F)(F)F (stereo not given),-0.06
COC(=O)C1=C(C)NC(C)=C(C(=O)OCC(C)C)C1c1ccccc1[N+](=O)[O-] (stereo not given),3.9*
CCCn1c(C)cc(C)c(C#N)c1=O,0.64
Nc1cc(=O)[nH]n1C1CCN(c2ccccc2)CC1,3.2*
COc1ccc(CNCc2ccc3c(c2)OCO3)cc1,0.97
CSC1=N/C(=C\c2ccc(Cl)cc2)C(=O)N1Cc1ccc(Cl)cc1,0.77
SMILES,Dicer processing
CCOC(=O)c1cnc(C(F)(F)F)nc1NNC(=O)c1ccc(Cl)cc1,3.2*
COc1ccc(Cl)cc1N1C(=O)c2ccncc2C1=O,2.9
COc1ccc(Nc2nc(-c3sc(C)nc3C)cs2)cc1,0.54
COc1ccccc1-n1cnc2cc(Nc3nnc(C)c4ccccc34)ccc21,-0.27
CC(C)C(NS(=O)(=O)c1cccc2nsnc12)C(=O)O (stereo not given),-1.6
COc1cccc(N2C(=O)C3C4c5ccccc5C(c5ccccc54)C3C2=O)c1 (stereo not given),3.7*
COc1ccc(CCNC(=O)c2cc(F)c(N(C)C)c(F)c2)cc1OC,-0.82
O=C1c2ccccc2C(=O)N1CN1CCSCC1,0.66
C/C(=C\c1ccc(N)cc1)c1nc2ccccc2[nH]1,3*
O=C(c1nn2c(c1Br)NC(c1ccccc1)CC2C(F)(F)F)N1CCOCC1 (stereo not given),5.2*
Cc1cc(Nc2ccccc2)n2ncnc2n1,-1.4
O=C(CSCc1c(-c2ccccc2)nnn1-c1ccc(F)cc1F)Nc1ccc(Cl)cc1,0.41
CC(C)c1nc2sc3c(N4CCCC4)ncnc3c2c2c1COC(C)(C)C2,0.37
Cn1cccc1CNCc1cccnc1,1.6
O=C(Oc1ccc2c(c1)oc(=O)c1ccccc12)C1CCCCC1,5.8
COc1ccc(Nc2sc(C(C)=O)cc2[N+](=O)[O-])cc1,1.4
Cc1nc(N/N=C/c2ccc([N+](=O)[O-])cc2)c2sc(=S)n(-c3ccccc3)c2n1,2
Cc1cc(N/C=C(\C#N)C(=O)c2ccc(Cl)cc2)no1,-1
Clc1ccccc1CSc1nnnn1-c1ccccc1,0.72
CCOC(=O)CNc1cc(S(=O)(=O)N(C)C)ccc1C,1.1
CC1Cc2ccccc2N1C(=O)c1cc2n(n1)C(C(F)(F)F)CC(c1ccco1)N2 (stereo not given),0.37
Cc1cc2n(n1)C(c1ccc(O)cc1O)Nc1ccccc1-2 (stereo not given),1.2
Cc1cccc(NC(=O)Nc2ccccc2F)n1,1.1
O=c1[nH]c(=O)n(C2O[C@H](CO)[C@@H](O)[C@H]2O)cc1Br (stereo not given in full),1.4
Clc1ccccc1-c1nnc2sc(-c3ccccc3)nn12,0.87
SMILES,Dicer processing
Cc1cc2n(n1)C(c1ccc(O)c(O)c1)Nc1ccccc1-2 (stereo not given),6.6*
COc1ccc(CNCc2cc(Br)ccc2OC)cc1,2.2
c1ccc(N=C(Nc2ccccc2)Nc2ccccc2)cc1,-2.1
C=CCn1c(-c2ccc(N)cc2)nc2ccccc21,1.5
Cc1cc(C(=O)Nc2ccccc2)oc(=O)c1,-2.2
CN1C(=O)c2cccc3c(S(=O)(=O)Nc4ccc(C(=O)O)cc4)ccc1c23,0.11
Nc1nc(/C=C/c2ccccc2O)nc(-c2ccccc2O)n1,8
C=CCn1c(NCc2cc(Cl)ccc2O)nc2ccccc21,3.9*
CCCCCCn1c(NCc2cccs2)nc2ccccc21,2.3
Cc1ccc(-c2nnc3c4ccccc4c(C)nn23)cc1S(=O)(=O)N(C)C1CCCCC1,0.96
COc1ccc(C2=NN3C(C2)c2ccccc2OC3c2ccc(C)cc2)cc1OC (stereo not given),21
CC(C)Sc1nnnn1-c1ccccc1,4.9*
c1ccc(Sc2ncnc3c2sc2ncccc23)cc1,2.8
CC12N=NCC1C(=O)N(c1ccc(Cl)cc1)C2=O (stereo not given),3*
NC(=S)N/N=C\Cc1nnnn1-c1ccccc1,-0.56
COC(=O)c1ccc(OCC(O)Cn2c(C)[n+](C)c3ccccc32)cc1 (stereo not given),0.87
c1ccc(-c2noc(-c3cccc4ccccc34)n2)nc1,1.3
Cc1nc2sc3c(NCc4ccccc4)ncnc3c2c2c1COC(C)(C)C2,-0.54
COc1ccccc1N=C(NC#N)SC,0.39
CNC(=O)c1sc(SC)c2c1CCC=C2,27
CO/N=C1\CC(C)(C)Cc2c(-c3ccn(C(C)=O)n3)sc(SC)c21,1.6
CCOC(=O)C1=C(C(=O)OCC)SC(=C2C(=S)C(C)(C)Nc3ccc(C)cc32)S1,1.7
Cc1ccc(-c2nc(NC(=O)CSc3nnc4ccccn34)ns2)cc1,1.6
Nc1nc(SCc2ccc(Cl)cc2)n[nH]1,0.27
O=S(=O)(NCCc1ccccn1)c1ccc2c(c1)OCCCO2,0.54
CCSc1sc(C(=O)OC)c2c1C(=O)CC(C)(C)C2,21
Cc1nnc(SCc2c(F)cccc2Cl)[nH]c1=O,-0.94
COc1ccc(OC)c([N+](=O)[O-])c1N1CCOCC1,-0.37
Nc1ccc(CCc2nc3ccccc3o2)cc1,6.6*
